Source: PubChem BioAssay (National Center for Advancing Translational Sciences (NCATS))
B2AR arrestin: beta2AR (human) beta-arrestin recruitment activity | P07550 | beta-arrestin recruitment to beta2AR, cell-based reporter | Potency, µM (series often up to 46.1 µM), most hits filed as activators | actives 0.02% (n = 330,000) | AID 492947; also: nearly all actives have a fitted effect of over 65% in size
Target sequence (P07550 whole entry, looked up): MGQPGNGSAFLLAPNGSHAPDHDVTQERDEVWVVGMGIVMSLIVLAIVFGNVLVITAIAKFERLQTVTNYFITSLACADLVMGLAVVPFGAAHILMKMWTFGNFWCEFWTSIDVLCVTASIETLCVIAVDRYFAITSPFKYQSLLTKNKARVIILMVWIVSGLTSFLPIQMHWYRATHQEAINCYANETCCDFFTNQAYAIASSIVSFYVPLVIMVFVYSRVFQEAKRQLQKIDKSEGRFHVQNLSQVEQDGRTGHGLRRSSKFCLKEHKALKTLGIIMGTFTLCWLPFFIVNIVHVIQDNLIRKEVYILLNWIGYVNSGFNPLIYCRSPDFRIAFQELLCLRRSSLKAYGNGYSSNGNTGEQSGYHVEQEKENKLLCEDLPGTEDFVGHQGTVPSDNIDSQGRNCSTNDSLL
TSHR antagonist: blocks TSH signaling through the human TSH receptor | P16473 | TSHR-expressing cells, TSH-stimulated cAMP HTRF, 2 h; stronger effect = lower value | activity change, negative = inhibition, % at 11.5 µM | actives 0.2% (n = 330,000);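 active = activity change below a set negative limit, meaning inhibition stronger than a set level, cut at about -70% in these data; inconclusive = activity change between two set negative limits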
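Competitive HTRF cAMP read-out (cryptate anti-cAMP antibody, cAMP-d2; 30 min, room temperature) in freshly harvested TSHR cells. Compounds added before TSH at EC80 (4nM final), followed by 2 hours' incubation at 37 deg C.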
Gal4-VP16 FLuc: Gal4-VP16 reporter inhibition counter-screen. Drosophila S2 Gal4-VP16 UAS-luciferase, luminescence, 20 h. Potency, µM (highest dose often 53.6 µM), most hits filed as inhibitors. actives 3.5% (n = 310,000);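 also: Gal4-VP16 expression switched on by copper sulfate through the metallothionein promoter; nearly all actives have a fitted effect of over 50% in size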
ELG1 DNA repair: blocks ELG1-dependent DNA repair in HEK293T cells. actives 2.3% (n = 330,000). Potency, µM (series often up to 46.1 µM), usual class: inhibitors. HEK293T ELG1-luciferase reporter, luminescence, 16 h; DNA damage induced by 5-fluorouridine; also: nearly all actives have a fitted effect of over 55% in size
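Luminescence from the luciferase reporter, measured 30 min after ONE-Glo reagent at room temperature, was the read-out. Beforehand, 2,000 cells per well were exposed for 16 hr at 37 °C to 5-fluorouridine together with compound or vehicle.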
RORg inh: inhibitors of mouse ROR gamma transcriptional activity; P51450; Drosophila S2 Gal4-RORgamma UAS-luciferase reporter, 20 h; Potency, µM (doses to about 53.6 µM), most hits filed as inhibitors; actives 5.4% (n = 310,000); also: nearly all actives have a fitted effect of over 60% in size
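ROR gamma transcriptional activity was tracked as Gal4-UAS luciferase output in stably transfected Drosophila Schneider cells, with compound added 1 hr before 700 uM copper sulfate induction and a 20 hr ambient-temperature incubation.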
Each line names hits and unclear results; the compound was inactive in the other large screens. Hits are enriched below; roughly 7.5% of the tested compounds scored in any of these assays. Unless noted, calls follow the shape of the dose curve; as a rule, active = well fitted curve in the direction sought with a large enough effect; inconclusive = small, poorly fitted or top-dose-only effect, or another doubt; inactive = no such curve, though single readings can be large; an effect the other way counts as inactive or inconclusive.

CN(CC(=O)Nc1cc(S(=O)(=O)N2CCCCCC2)ccc1Cl)Cc1ccc2c(c1)OCO2	ELG1 DNA repair inconclusive (no result: Gal4-VP16 FLuc, RORg inh)
COc1ccc(-n2c(=O)c(-c3cccs3)nc3cncnc32)cc1	none (no result: B2AR arrestin, TSHR antagonist, ELG1 DNA repair)
CCOc1cc(CNCc2ccccc2)ccc1OCc1ccc(Cl)cc1	ELG1 DNA repair inconclusive, RORg inh inconclusive
CC(C)C[C@@H](CC(=O)N[C@H](CC(=O)N[C@@H]1CCNC[C@H]1C(=O)N[C@H](CC(=O)N[C@@H](CCC(=O)O)CC(=O)O)Cc1c[nH]c2ccccc12)C(C)C)NC(=O)[C@@H]1CNCC[C@H]1N	none (no result: B2AR arrestin, TSHR antagonist, ELG1 DNA repair)
COC(=O)C(O)C1C(C)(C)C(OC(C)=O)C2CC3=C4CC(=O)OC(c5ccoc5)[C@]4(C)CCC3[C@@]1(C)C2=O (some centres undefined)	RORg inh 12.6µM (no result: B2AR arrestin, TSHR antagonist, ELG1 DNA repair)
c1ccc(COCc2ccccc2)cc1	none (no result: B2AR arrestin, TSHR antagonist, ELG1 DNA repair)
COc1cccc(CNC(=O)[C@H](CCSC)NC(=O)N2CCn3c2nc2ccccc23)c1	ELG1 DNA repair 18µM
O=C(Oc1c(CN2CCOCC2)cc(Cl)c2cccnc12)c1ccccc1	B2AR arrestin inconclusive, Gal4-VP16 FLuc 5µM, ELG1 DNA repair 23µM, RORg inh 1.8µM
CC(C)(C)CN1CCNC(=O)C1CC(=O)NCCN1CCCc2ccccc21 (centres undefined)	none
CC(OC(=O)c1ccc(F)cc1)C(=O)Nc1nc(-c2cccc([N+](=O)[O-])c2)cs1 (centres undefined)	ELG1 DNA repair inconclusive
C[C@@H]1OC(OC2CC[C@@]3(C)C(CC[C@@]4(C)C3CC=C3C5CC(C)(C)CC[C@]5(C(=O)OC5OCC(O)[C@@H](O)[C@@H]5OC5O[C@@H](C)[C@H](O[C@H]6OC(CO)C(O)C(O)C6O)C(O)C5O)C(O)C[C@@]34C)C2(C)C)C(O)C(O)[C@H]1OC1OCC(O)C(O)[C@H]1O (some centres undefined)	Gal4-VP16 FLuc inconclusive (no result: B2AR arrestin, TSHR antagonist, ELG1 DNA repair)
Oc1ccc(COc2cccc3ccccc23)c2cccnc12	none (no result: Gal4-VP16 FLuc, ELG1 DNA repair, RORg inh)
O=C(O)c1ccc(N/N=C/c2cn(Cc3ccccc3F)c3ccccc23)cc1	ELG1 DNA repair inconclusive
COc1ccc(OC)c(NC(=S)N(CCc2c(C)[nH]c3ccccc23)Cc2cccs2)c1	RORg inh 8.91µM
Cc1cccc(C)c1OCC(=O)Nc1ccncc1	none
C[C@H](CO)N1C[C@H](C)[C@@H](CN(C)S(=O)(=O)c2ccc(F)cc2)Oc2ccc(NS(=O)(=O)c3ccccc3)cc2C1=O	none (no result: Gal4-VP16 FLuc, RORg inh)
O=S(=O)(NC1CCc2ccccc21)c1ccc(S(=O)(=O)N2CCCC2)cc1 (centres undefined)	ELG1 DNA repair 25.9µM
Cn1c(N/N=C/c2cccs2)nc2c1c(=O)n(Cc1ccccc1)c(=O)n2C	none
COc1ccc(N2C(=O)CC(Sc3ncn[nH]3)C2=O)c(OC)c1 (centres undefined)	Gal4-VP16 FLuc 22µM, RORg inh 3.2µM
CN(C)c1ccc(-c2nc(N3CCNCC3)c3ccccc3n2)cc1	RORg inh inconclusive (no result: B2AR arrestin, TSHR antagonist, ELG1 DNA repair)
COc1ccc(CNC(=O)c2ccc(N(C)S(=O)(=O)c3ccc(C)cc3)cc2)cc1	ELG1 DNA repair 21µM
Oc1ccc(-c2nnc(-c3ccc(O)cc3)nn2)cc1	Gal4-VP16 FLuc inconclusive, ELG1 DNA repair inconclusive, RORg inh 11.2µM
COc1ccc(CCN2C(=O)c3[nH]nc(-c4ccccc4O)c3C2c2ccccc2)cc1OC (centres undefined)	ELG1 DNA repair 13µM
CCOC(=O)C1=C(c2ccccc2)O/C(=C(/C#N)C(F)(F)F)S1	Gal4-VP16 FLuc 15.8µM, ELG1 DNA repair inconclusive, RORg inh 14.1µM
Cc1ccc(OCCC(=O)OCC(=O)NCCc2ccc(Cl)cc2)cc1	none (no result: Gal4-VP16 FLuc, RORg inh)
Cc1c(-c2ccccn2)c(=O)[nH]n1-c1ccc(F)cc1	Gal4-VP16 FLuc inconclusive, ELG1 DNA repair inconclusive, RORg inh 6.3µM
COc1ccccc1NC(=O)c1nnn(CC(=O)Nc2ccccc2)c1N	RORg inh inconclusive
CCN(CC)CCNC(=O)c1cc2c(-c3ccc(Cl)cc3)nn(C)c2s1	ELG1 DNA repair inconclusive, RORg inh inconclusive
N#C/C(=C\c1ccc(-c2ccc(F)cc2)o1)C(=O)Nc1nc(-c2cccs2)cs1	ELG1 DNA repair inconclusive
O=C(NC(=S)N1CCCCC1c1cccnc1)c1ccc(F)cc1 (centres undefined)	Gal4-VP16 FLuc 2.5µM, RORg inh 0.89µM
C/C(=N\NC(=O)c1cc(-c2cccnc2)nc2ccccc12)c1ccc(O)cc1O	Gal4-VP16 FLuc 0.56µM, ELG1 DNA repair inconclusive, RORg inh 0.63µM
CN1c2ccccc2-c2nc3ccccc3n2C1c1cccs1 (centres undefined)	RORg inh 4.5µM
CCCCCCC(=O)N1CCC(c2nc3c(nnn3Cc3ccccc3Cl)c(=O)[nH]2)CC1	Gal4-VP16 FLuc 15.8µM, ELG1 DNA repair inconclusive, RORg inh 7.08µM
CCC(=O)Nc1cccc(-c2ccc(N3CCC(C)CC3)nn2)c1	Gal4-VP16 FLuc 3.98µM, ELG1 DNA repair inconclusive, RORg inh 2.51µM
